Drawing on PubChem BioAssay (EPA / NIEHS), this text covers outcome and AC50 for five compounds.

Inconclusive results are not listed. Activity calls are given as the source filed them. How the source made its calls, unless noted: active means hit-call score of the fitted dose curve at least 0.9, where 1 is the maximum; inactive means score below 0.9.

In general, AC50 refers to the concentration at which the activity in the assay is half-maximal.

Assay [1] can be described thus: ATG_PBREM_CIS: Attagene CIS-FACTORIAL HepG2 Assay for human Phenobarbital-responsive Enhancer Module (PBREM) (AID 2282955). The note with it: HepG2 PBREM cis-reporter, Attagene multiplexed transcription; actives raise or lower the signal. The method in brief:
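Cells were transfected with cis-element reporter units and treated for 24 h, after which RNA was extracted and reporter transcripts measured by RT-PCR and capillary electrophoresis.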

Assay [2] addresses Paired box protein Pax-6 (Homo sapiens) (UniProt P26367). The assay can be described thus: ATG_Pax6_CIS: Attagene CIS-FACTORIAL HepG2 Assay for human Paired Box 6 (PAX6) (AID 2282956). The settings on record: HepG2 CIS-FACTORIAL PAX6 reporter transcription, RNA readout; actives raise or lower the signal. The method in brief: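 DMSO-referenced bidirectional fits of reporter mRNA fluorescence; HepG2 with transient cis-promoter MRTUs, 24 h post-dose, RT-PCR plus capillary electrophoresis detection.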

The nature of assay [3]: ATG_PXRE_CIS: Attagene CIS-FACTORIAL HepG2 Assay for human Pregnane X Receptor Element (PXRE) (AID 2282957). The note with it: HepG2 Attagene CIS-FACTORIAL PXRE reporter, mRNA; actives raise or lower the signal. The essentials:
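After a 24 h chemical incubation, total RNA from transfected HepG2 cells was reverse-transcribed and reporter cDNA amplified, FAM-labeled, HpaI-digested and sized by capillary electrophoresis. DMSO served as baseline for bidirectional curve fitting.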

Assay [4] in a line: ATG_PPRE_CIS: Attagene CIS-FACTORIAL HepG2 Assay for human Peroxisome Proliferator-activated Response Element (PPRE) (AID 2282958). The note with it: HepG2 PPRE cis-element reporter, Attagene transcription factor profiling; actives raise or lower the signal. The essentials: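 In this cell-based multiplex, a PPRE cis element drives a reporter sequence in transiently transfected HepG2 cells. Following 24 h treatment, labeled cDNA amplicons are sized and quantified by capillary electrophoresis, with DMSO defining baseline.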

Assay [5] has as its target Transcription factor Sp1 (Homo sapiens) (UniProt P08047). The experiment in a line: ATG_Sp1_CIS: Attagene CIS-FACTORIAL HepG2 Assay for human Specificity Protein 1 (Sp1) (AID 2282961). The settings on record: HepG2 Sp1 cis-reporter transcription, actives raise or lower the signal. The essentials:
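Cells: HepG2, transiently transfected with cis-regulated multiplexed reporters. Exposure: 24 h. Detection: reporter transcripts amplified, fluorescently labeled, restriction-digested and sized by capillary electrophoresis. Analysis: bidirectional fit relative to DMSO.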

The nature of assay [6]: ATG_SREBP_CIS: Attagene CIS-FACTORIAL HepG2 Assay for human Sterol Regulatory Element Binding (SREBP) (AID 2282962). The settings on record: HepG2 Attagene cis-factorial SREBP reporter, mRNA; actives raise or lower the signal. The essentials:
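In this cis-format assay, HepG2 liver cells express reporters controlled by promoter elements responsive to native transcription factors. Exposure lasts 24 h; reporter mRNA fluorescence from capillary electrophoresis gives the signal, fitted bidirectionally against DMSO.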

For assay [7], the target named is Signal transducer and activator of transcription 3 (Homo sapiens) (UniProt P40763). The assay can be described thus: ATG_STAT3_CIS: Attagene CIS-FACTORIAL HepG2 Assay for human Signal Transducer and Activator of Transcription 3 (STAT3) (AID 2282963). The note with it: HepG2, Attagene cis-factorial STAT3 reporter transcription; actives raise or lower the signal. The method in brief:
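Readout: fluorescent reporter mRNA fragments resolved by capillary electrophoresis. Setup: HepG2 transfected with MRTUs reporting endogenous transcription-factor activity, dosed 24 h. Gain or loss of signal fitted bidirectionally against DMSO control.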

Assay [8] can be described thus: ATG_TCF_b_cat_CIS: Attagene CIS-FACTORIAL HepG2 Assay for human T-Cell-Factor with beta-catenin (TCF/b-cat) (AID 2282965). The settings on record: HepG2 TCF/beta-catenin cis-reporter transcription, actives raise or lower the signal. The method in brief: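 HepG2, transient MRTU transfection, cis-element-driven reporters (endogenous TFs). 24 h compound exposure. Readout: reporter mRNA by RT-PCR + 6-FAM primer extension, HpaI digest, capillary electrophoresis. Gain/loss fit vs DMSO baseline.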

The nature of assay [9]: ATG_TAL_CIS: Attagene CIS-FACTORIAL HepG2 Assay for human TAL Basal Promoter (AID 2282966).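 Further: background control endpoint measuring basal TAL promoter reporter mRNA not a specific factor.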 The settings on record: HepG2 Attagene cis-factorial TAL promoter reporter; actives raise or lower the signal. The method in brief: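 Basal-promoter background-control endpoint from a multiplexed HepG2 reporter panel. Cells were exposed 24 h, then reporter mRNA was read by RT-PCR/CE fluorescence and fitted in both directions relative to DMSO.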

The nature of assay [10]: ATG_TGFb_CIS: Attagene CIS-FACTORIAL HepG2 Assay for human Transforming Growth Factor (TGF) (AID 2282967). The note with it: HepG2 Attagene CIS TGFb reporter, mRNA transcription; actives raise or lower the signal. The essentials: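 Transient MRTU transfection of HepG2 (FuGene 6). Dose 24 h. TriZol RNA, oligo(dT) RT, PCR, 6-FAM primer extension, HpaI cut, CE. Bidirectional fit, DMSO = baseline.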

For assay [11], the target named is Estrogen receptor (Homo sapiens) (UniProt P03372). The experiment in a line: ATG_ERa_TRANS: Attagene TRANS-FACTORIAL HepG2 Assay for human Estrogen Receptor alpha (ERa) (AID 2282970; active means hit-call score of the fitted dose curve at least 0.9, where 1 is the maximum). The settings on record: HepG2 Attagene TRANS ERa GAL4 reporter, mRNA. The essentials:
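Gal4-fusion ERa transactivation, measured as reporter transcript level in transiently transfected HepG2 cells. Exposure 24 h; RT-PCR plus capillary electrophoresis with fluorescence detection.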

The nature of assay [12]: ATG_M_19_TRANS: Attagene TRANS-FACTORIAL HepG2 Assay for M19 Transcription Factor (Internal Marker) (AID 2282974; active means hit-call score of the fitted dose curve at least 0.9, where 1 is the maximum). The note with it: HepG2 Attagene TRANS-FACTORIAL M19 internal marker reporter. The method in brief:
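Reporter mRNA induction was measured in transfected HepG2 cells 24 h after dosing. Endpoint fitted upward relative to DMSO and serves as a background control within the multiplexed TRANS panel.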

Assay [13] can be described thus: ATG_Sox_CIS: Attagene CIS-FACTORIAL HepG2 Assay for human SRY-box transcription factor (SOX) (AID 2282960). The settings on record: HepG2 Attagene cis-factorial SOX reporter, mRNA; actives raise or lower the signal. The essentials:
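Measures mRNA induction of a SOX1-associated reporter in HepG2 after 24 h dosing. Fluorescently labelled RT-PCR fragments are separated by capillary electrophoresis, and gain or loss relative to DMSO control is fitted.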

Assay [14] is described as follows: ATG_TA_CIS: Attagene CIS-FACTORIAL HepG2 Assay for human TA Basal Promoter (AID 2282964). The settings on record: HepG2 Attagene CIS-factorial TA basal promoter reporter; actives raise or lower the signal. The method in brief: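 Read-out: fluorescent reporter-transcript fragments resolved by capillary electrophoresis after RT-PCR and HpaI digestion. Source: HepG2 cells carrying transiently transfected multi-reporter cis constructs, treated 24 h. Endpoint fitted bidirectionally relative to DMSO.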

The nature of assay [15]: ATG_VDRE_CIS: Attagene CIS-FACTORIAL HepG2 Assay for human Vitamin D Receptor Element (VDRE) (AID 2282968). The settings on record: HepG2 VDRE cis-reporter transcription, actives raise or lower the signal. The method in brief:
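Transient MRTU transfection of HepG2, 24 h compound exposure. Readout: reporter transcripts via RT-PCR and capillary electrophoresis, fluorescence. Bidirectional fit vs DMSO.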

The target of assay [16] is Nuclear receptor subfamily 1 group I member 3 (Homo sapiens) (UniProt Q14994). The experiment in a line: ATG_CAR_TRANS: Attagene TRANS-FACTORIAL HepG2 Assay for human Constitutive Androstane Receptor (CAR) (AID 2282969; active means hit-call score of the fitted dose curve at least 0.9, where 1 is the maximum;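 further: activators raise reporter mRNA above DMSO so AC50 marks induction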). The note with it: HepG2 Attagene TRANS-FACTORIAL CAR reporter. The essentials:
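Transiently transfected HepG2, multiplex TRANS reporters (CAR-Gal4 chimera driving GAL4-UAS reporter). 24 h dosing. Readout: reporter transcript by RT-PCR + capillary electrophoresis, fluorescence intensity; positive direction vs DMSO.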

The target of assay [17] is X-box-binding protein 1 (Homo sapiens) (UniProt P17861). The experiment in a line: ATG_Xbp1_CIS: Attagene CIS-FACTORIAL HepG2 Assay for human X-box Binding Protein 1 (XBP1) (AID 2282972). The note with it: HepG2 XBP1 cis-element reporter, Attagene multiplex; actives raise or lower the signal. The essentials:
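Changes in reporter transcript abundance, read by RT-PCR and capillary electrophoresis, reflect endogenous transcription factor activity. Transfected HepG2 cells received compound for 24 hours; DMSO defined baseline for bidirectional analysis.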

Assay [18] is described as follows: ATG_GAL4_TRANS: Attagene TRANS-FACTORIAL HepG2 Assay for GAL4 (Internal Marker) (AID 2282976; active means hit-call score of the fitted dose curve at least 0.9, where 1 is the maximum). The settings on record: HepG2 Attagene TRANS GAL4 internal marker reporter. The method in brief:
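Background-control readout: GAL4-UAS reporter transcript in transiently transfected HepG2 cells after 24 h compound exposure. Measured by RT-PCR, 6-FAM primer extension, HpaI digest and capillary electrophoresis; gain-of-signal fit versus DMSO.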

Assay [19] can be described thus: ATG_RORE_CIS: Attagene CIS-FACTORIAL HepG2 Assay for human RAR-related Orphan Receptor Element (RORE) (AID 2282959). The settings on record: HepG2 Attagene cis-factorial RORE reporter, mRNA; actives raise or lower the signal. The method in brief: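 Endogenous factor activity at a cis response element is read as reporter transcript levels in HepG2 cells, 24 h post-dose. Transcripts are quantified by RT-PCR with capillary electrophoresis, and data fitted in both directions against DMSO.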

Signal transducer and activator of transcription 3 (Homo sapiens), sequence (P40763 whole entry, looked up, the tested form may be a part): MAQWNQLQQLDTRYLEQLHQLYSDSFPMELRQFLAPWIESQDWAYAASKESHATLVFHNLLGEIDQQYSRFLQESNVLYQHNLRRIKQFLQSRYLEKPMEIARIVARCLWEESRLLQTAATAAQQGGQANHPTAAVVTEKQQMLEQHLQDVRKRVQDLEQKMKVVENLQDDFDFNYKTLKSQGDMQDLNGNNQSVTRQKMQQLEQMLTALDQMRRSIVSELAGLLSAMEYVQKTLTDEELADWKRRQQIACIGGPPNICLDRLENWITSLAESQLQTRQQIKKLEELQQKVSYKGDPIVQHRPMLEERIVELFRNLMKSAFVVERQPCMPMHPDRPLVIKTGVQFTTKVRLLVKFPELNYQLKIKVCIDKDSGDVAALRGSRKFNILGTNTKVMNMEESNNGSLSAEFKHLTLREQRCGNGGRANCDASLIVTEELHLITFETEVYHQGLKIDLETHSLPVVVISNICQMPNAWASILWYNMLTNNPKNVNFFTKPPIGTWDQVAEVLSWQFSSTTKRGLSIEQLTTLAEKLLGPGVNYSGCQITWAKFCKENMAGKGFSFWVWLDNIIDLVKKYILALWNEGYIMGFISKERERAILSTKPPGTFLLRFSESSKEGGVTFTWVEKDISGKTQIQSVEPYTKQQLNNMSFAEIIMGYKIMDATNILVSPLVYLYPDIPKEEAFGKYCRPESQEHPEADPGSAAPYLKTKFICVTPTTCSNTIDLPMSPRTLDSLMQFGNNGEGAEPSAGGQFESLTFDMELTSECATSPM
Paired box protein Pax-6 (Homo sapiens), sequence (P26367 whole entry, looked up): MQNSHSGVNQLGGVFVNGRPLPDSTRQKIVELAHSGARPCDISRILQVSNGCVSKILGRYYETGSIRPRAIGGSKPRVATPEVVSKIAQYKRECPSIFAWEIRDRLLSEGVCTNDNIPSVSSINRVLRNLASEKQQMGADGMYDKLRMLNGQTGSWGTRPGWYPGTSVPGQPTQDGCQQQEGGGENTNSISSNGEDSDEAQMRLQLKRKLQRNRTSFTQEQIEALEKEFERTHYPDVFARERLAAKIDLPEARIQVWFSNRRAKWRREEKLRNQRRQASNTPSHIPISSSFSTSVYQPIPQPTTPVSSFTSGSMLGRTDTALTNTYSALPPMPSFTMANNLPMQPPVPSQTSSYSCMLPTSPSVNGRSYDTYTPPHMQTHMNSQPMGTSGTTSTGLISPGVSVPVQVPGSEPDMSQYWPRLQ
X-box-binding protein 1 (Homo sapiens), sequence (P17861 whole entry, looked up): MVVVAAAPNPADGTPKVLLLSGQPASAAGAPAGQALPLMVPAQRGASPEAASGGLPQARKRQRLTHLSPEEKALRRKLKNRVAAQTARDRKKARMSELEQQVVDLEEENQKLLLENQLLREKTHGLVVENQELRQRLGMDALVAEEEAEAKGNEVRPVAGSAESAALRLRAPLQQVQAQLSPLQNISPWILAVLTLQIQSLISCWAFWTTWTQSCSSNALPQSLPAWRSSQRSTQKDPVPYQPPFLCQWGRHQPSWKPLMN
Estrogen receptor (Homo sapiens), sequence (P03372 whole entry, looked up, the tested form may be a part): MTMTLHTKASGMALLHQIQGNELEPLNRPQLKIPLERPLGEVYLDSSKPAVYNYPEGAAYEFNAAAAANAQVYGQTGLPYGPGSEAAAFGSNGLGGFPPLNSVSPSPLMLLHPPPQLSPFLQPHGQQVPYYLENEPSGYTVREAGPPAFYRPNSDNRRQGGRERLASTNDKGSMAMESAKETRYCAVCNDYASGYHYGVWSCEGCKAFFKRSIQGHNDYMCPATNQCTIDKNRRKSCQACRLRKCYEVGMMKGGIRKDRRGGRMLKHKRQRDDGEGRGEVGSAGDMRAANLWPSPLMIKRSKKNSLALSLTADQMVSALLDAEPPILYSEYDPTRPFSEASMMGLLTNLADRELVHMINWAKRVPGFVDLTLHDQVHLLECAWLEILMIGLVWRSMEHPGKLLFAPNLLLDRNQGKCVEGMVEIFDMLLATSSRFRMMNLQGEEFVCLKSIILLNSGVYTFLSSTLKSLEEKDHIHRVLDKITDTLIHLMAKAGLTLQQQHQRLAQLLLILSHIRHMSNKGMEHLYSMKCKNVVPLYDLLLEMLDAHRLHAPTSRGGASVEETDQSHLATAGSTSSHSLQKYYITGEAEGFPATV
Transcription factor Sp1 (Homo sapiens), sequence (P08047 whole entry, looked up): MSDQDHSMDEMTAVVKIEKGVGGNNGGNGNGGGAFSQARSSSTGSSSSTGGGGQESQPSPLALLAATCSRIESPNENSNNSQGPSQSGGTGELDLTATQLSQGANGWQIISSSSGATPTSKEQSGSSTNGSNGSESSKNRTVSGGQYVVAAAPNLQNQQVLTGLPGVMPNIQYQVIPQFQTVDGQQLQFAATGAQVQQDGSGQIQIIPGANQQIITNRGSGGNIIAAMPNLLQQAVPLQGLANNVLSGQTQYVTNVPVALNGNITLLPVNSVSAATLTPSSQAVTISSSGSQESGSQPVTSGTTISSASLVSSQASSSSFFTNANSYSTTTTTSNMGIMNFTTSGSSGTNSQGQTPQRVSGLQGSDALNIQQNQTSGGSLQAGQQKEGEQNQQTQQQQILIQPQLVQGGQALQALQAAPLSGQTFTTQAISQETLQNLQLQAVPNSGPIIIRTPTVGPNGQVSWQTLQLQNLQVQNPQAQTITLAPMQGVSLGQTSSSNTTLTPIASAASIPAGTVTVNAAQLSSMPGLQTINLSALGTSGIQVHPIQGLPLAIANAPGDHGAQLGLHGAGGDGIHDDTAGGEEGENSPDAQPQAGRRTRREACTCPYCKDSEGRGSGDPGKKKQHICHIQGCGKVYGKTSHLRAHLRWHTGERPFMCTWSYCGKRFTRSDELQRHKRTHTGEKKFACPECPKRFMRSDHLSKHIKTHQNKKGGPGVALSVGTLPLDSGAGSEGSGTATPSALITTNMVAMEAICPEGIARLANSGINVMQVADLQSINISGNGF
Nuclear receptor subfamily 1 group I member 3 (Homo sapiens), sequence (Q14994 whole entry, looked up, the tested form may be a part): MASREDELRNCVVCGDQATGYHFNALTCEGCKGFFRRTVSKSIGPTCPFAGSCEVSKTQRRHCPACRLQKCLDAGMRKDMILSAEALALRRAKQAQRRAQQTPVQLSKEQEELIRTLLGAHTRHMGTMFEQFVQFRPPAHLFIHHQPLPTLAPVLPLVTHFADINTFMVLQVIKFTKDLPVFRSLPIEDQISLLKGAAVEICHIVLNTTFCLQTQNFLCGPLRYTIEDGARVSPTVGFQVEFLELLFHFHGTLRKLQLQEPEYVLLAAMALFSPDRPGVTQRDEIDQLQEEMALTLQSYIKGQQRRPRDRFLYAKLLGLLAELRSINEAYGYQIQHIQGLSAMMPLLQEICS

On to `CCCCNS(=O)(=O)c1ccc(C)cc1`, for which the result in [1], in assay [2], in assay [4], in assay [5], in assay [6] and in assay [7] was inactive. In addition, the compound was classed as inactive in [8], in [9], in assay [10], in [11] and in assay [12]. For the same compound, the AC50 in assay [3] was 27.5 µM (active).
For the compound `COC(OC)(C(=O)c1ccccc1)c1ccccc1`, the AC50 was 3.88 µM (active) in [1]; 66 µM (active) in assay [2]; 2.19 µM (active) in assay [3]; 5.89 µM (active) in [15]; 0.817 µM (active) in [11]. Moreover, the compound was called inactive in assay [4], in assay [13], in assay [5], in assay [6], in [7] and in assay [14]. Besides, the result in assay [8], in [9], in [16], in assay [17], in assay [12] and in assay [18] was inactive.
In the case of `CCCSSCCC`, the outcome in [1], in [2], in assay [3], in assay [4], in assay [13] and in [5] was inactive. Besides, the compound was classed as inactive in assay [6], in assay [7], in assay [14], in assay [8], in assay [9] and in assay [10]. Besides, the compound was called inactive in [15], in assay [16], in [11], in assay [17] and in [18].
Turning to `CCOC(=O)OC(=O)OCC`, the result in [1], in assay [2], in [3], in assay [4], in [13] and in assay [5] was inactive. In addition, the result in assay [6], in [7], in assay [8], in assay [9], in assay [10] and in assay [18] was inactive.
For `CCCCCCCCCC[N+](C)(CCCCCCCCCC)CCC[Si](OC)(OC)OC`, the AC50 in assay [1] is 19.3 µM (active); in assay [3] it was 3.94 µM (active); in [4], 19.9 µM (active); in [19] it was 18.2 µM (active); in [5], 21.1 µM (active); in assay [6], 17 µM (active). Moreover, the AC50 in assay [7] is 18.1 µM (active); in [17], 18 µM (active). Besides, the compound was called inactive in assay [2], in [14], in assay [8], in assay [9], in assay [10] and in [15]. In addition, in assay [12], the call was inactive.
